{
  "source": "PubChem BioAssay (EPA / NIEHS)",
  "note": "“And” between values parts separate entries of the source, which are not always exact repeats. Equal values may be shown once. Records with an inconclusive call do not appear. The source made the active and inactive calls. Rule for the calls: active = hit-call score of the fitted dose curve at least 0.9, where 1 is the maximum; inconclusive = response in the unintended direction; inactive = score below 0.9.",
  "data": [
    {"biological_target": "human Phosphatase and Tensin Homolog (PTEN), PTEN (gene 5728) (UniProt P60484)", "sequence (P60484 whole entry, looked up)": "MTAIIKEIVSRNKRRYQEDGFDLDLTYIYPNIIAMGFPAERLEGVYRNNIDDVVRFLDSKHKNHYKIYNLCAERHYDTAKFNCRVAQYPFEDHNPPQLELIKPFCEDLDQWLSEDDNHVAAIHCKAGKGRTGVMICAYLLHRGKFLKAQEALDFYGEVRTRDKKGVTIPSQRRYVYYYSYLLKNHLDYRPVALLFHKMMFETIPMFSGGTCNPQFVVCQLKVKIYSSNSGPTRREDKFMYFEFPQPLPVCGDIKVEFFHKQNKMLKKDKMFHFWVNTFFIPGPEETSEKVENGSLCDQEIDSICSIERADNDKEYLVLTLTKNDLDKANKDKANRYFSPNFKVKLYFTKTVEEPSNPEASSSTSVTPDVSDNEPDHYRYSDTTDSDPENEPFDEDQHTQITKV", "experiment": "NVS_ENZ_hPTEN: NovaScreen (NVS) Enzymatic Assay for human Phosphatase and Tensin Homolog (PTEN) (AID 2283203)", "protocol": "NVS_ENZ_hPTEN is a biochemical, single-readout assay that uses extracted gene-proteins in a cell-free assay. Measurements were taken 1 hour after chemical dosing in a 384-well plate.NVS_ENZ_hPTEN is one of one assay component(s) measured or calculated from the NVS_ENZ_hPTEN assay. It is designed to make measurements of enzyme activity, a form of enzyme reporter, as detected with fluorescence intensity signals by Fluorescence and electrophoretic mobility shift technology.Data from the assay component NVS_ENZ_hPTEN was analyzed into 1 assay endpoint. This assay endpoint, NVS_ENZ_hPTEN, was analyzed in the positive analysis fitting direction relative to DMSO as the negative control and baseline of activity. Using a type of enzyme reporter, loss-of-signal activity can be used to understand changes in the enzymatic activity as they relate to the gene PTEN. Furthermore, this assay endpoint can be referred to as a primary readout, because this assay has produced multiple assay endpoints where this one serves a enzymatic activity function. To generalize the intended target to other relatable targets, this assay endpoint is annotated to the phosphatase intended target family, where the subfamily is dual-specific phosphatase.\nBinding assays used specific radioligands (tritiated, iodinated) with non-radioactive competitive displacement ligands in agonist or antagonist protocols (as indicated) and various reference compounds and inhibitors to titrate specific binding to receptors and transporters. Most enzyme assays (CYPs, kinases, phosphatases, proteases, HDACs) used recombinant protein and specific substrates (fluorescence mostly, some colorimetric and radioactive) and inhibitors, followed by a biochemical separation of substrate and product. All assays for the biochemical HTS were initially run in duplicate at a single concentration (10 uM for CYP450 assays and 25 uM for all others). […] Each assay was run with positive and negative controls, and concurrent controls on every plate. The follow-up (secondary) screen tested active chemical-pairs in concentration series, as well as a few additional assays not tested in the primary screen, some selected negative inactives, and several cases re-run in the concentration series for confirmatory purposes.", "values": [
      {"smiles": "C=CC(=O)OCC(Br)CBr", "note": "(stereo not given)", "outcome": "inactive"},
      {"smiles": "O=S(=O)(O)c1ccc(N=Nc2c(O)ccc3cc(S(=O)(=O)O)ccc23)cc1", "outcome": "inactive"},
      {"smiles": "CCCCCCCCCCCCc1ccccc1S(=O)(=O)O", "AC50": "13.5 µM (active)"},
      {"smiles": "CC=CC(=O)C1=C(C)C=CCC1(C)C", "outcome": "inactive"},
      {"smiles": "CCCCC/C=C/C=C/C=O", "AC50": "25 µM (active)"},
      {"smiles": "Cc1ccc2ncccc2c1", "outcome": "inactive"},
      {"smiles": "CCCCCCCCC(C)=O", "outcome": "inactive"},
      {"smiles": "Cl/C=C\\CCl", "outcome": "inactive"},
      {"smiles": "CCC(C)C(=O)OC", "note": "(stereo not given)", "outcome": "inactive"},
      {"smiles": "S=C([S-])NCCNC(=S)[S-].[Mn+2]", "AC50": "0.933 µM (active)"},
      {"smiles": "O=C(O)c1cccc(Oc2ccccc2)c1", "outcome": "inactive"},
      {"smiles": "CCN(CC)CC", "AC50": "3.58 µM (active)"},
      {"smiles": "CC/C=C\\C/C=C\\C/C=C\\CCCCCCCC(=O)OC", "AC50": "9.64 µM (active)"},
      {"smiles": "O=C(O)C1(C(=O)Nc2ccc(Cl)cc2Cl)CC1", "AC50": "3.91 µM (active)"},
      {"smiles": "CCCCCCCCCC", "outcome": "inactive"},
      {"smiles": "COCCO", "outcome": "inactive"},
      {"smiles": "NC(=O)N1C(=O)C(C(=O)c2cc(Cl)cs2)c2cc(F)c(Cl)cc21", "note": "(stereo not given)", "AC50": "25 µM (active)"},
      {"smiles": "Clc1ccc(-c2ccccc2)cc1", "outcome": "inactive"},
      {"smiles": "CCC(=O)OCC=Cc1ccccc1", "outcome": "inactive"},
      {"smiles": "NC(=O)N(O)[C@@H]1C=C[C@H](Oc2cccc(Oc3ccc(F)cc3)c2)C1", "outcome": "inactive"},
      {"smiles": "CCCC(CCC)C(=O)O", "outcome": "inactive"},
      {"smiles": "CC(C)CCCCCCc1ccc(O)cc1", "outcome": "inactive"},
      {"smiles": "S=C(S)NCCNC(=S)S.[Mn+2].[S-]C([S-])=NCCN=C([S-])[S-].[Zn+2]", "AC50": "3.14 µM (active) and 80.5 nM (active) and 274 nM (active)"},
      {"smiles": "ClC1=C(Cl)[C@]2(Cl)[C@@H]3[C@@H](Cl)[C@H](Cl)C[C@@H]3[C@@]1(Cl)C2(Cl)Cl", "outcome": "inactive"},
      {"smiles": "CSC(=O)c1cccc2nnsc12", "outcome": "inactive"},
      {"smiles": "COCC(C)OCC(C)O", "note": "(stereo not given)", "outcome": "inactive"},
      {"smiles": "COc1ccccc1C=O", "outcome": "inactive"},
      {"smiles": "CCCCOCC", "AC50": "37 µM (active)"},
      {"smiles": "Cc1nc(C)nc(N2C[C@@H](C)N(c3ccnc([C@@H](C)O)n3)[C@@H](C)C2)n1", "outcome": "inactive"},
      {"smiles": "CCCCCCCCCCCCCCCC", "outcome": "inactive"},
      {"smiles": "C=C(C)CCCC", "outcome": "inactive"},
      {"smiles": "N#CSCSc1nc2ccccc2s1", "outcome": "inactive"},
      {"smiles": "CC(C)=CCCC(C)O", "note": "(stereo not given)", "outcome": "inactive"},
      {"smiles": "CCCCCC1=CCCC1=O", "AC50": "16.3 µM (active)"},
      {"smiles": "N#[N+]c1ccc2c(S(=O)(=O)[O-])cccc2c1O", "outcome": "inactive"},
      {"smiles": "Cc1ccc(N)c([N+](=O)[O-])c1", "AC50": "25 µM (active)"},
      {"smiles": "CCOC(C=C(C)CCC=C(C)C)OCC", "outcome": "inactive"},
      {"smiles": "O=C1OC2(c3ccc(O)cc3Oc3cc(O)ccc32)c2ccccc21", "outcome": "inactive"},
      {"smiles": "CCNc1nc(NC(C)(C)C)nc(OC)n1", "outcome": "inactive"},
      {"smiles": "O=C1OC2(c3cc(Br)c(O)c(Br)c3Oc3c2cc(Br)c(O)c3Br)c2c(Cl)c(Cl)c(Cl)c(Cl)c21", "AC50": "0.851 µM (active)"}
    ]}
  ]
}
